From PubChem BioAssay (NCI)
Compounds without any hit were thinned out: in the full panel of roughly 79,000, 15% have a hit. The source made the active and inactive calls. Rule as the data show it: active = growth inhibition above about 70%; inactive = the rest. Starred links: 1 amine or outer side, 2 acyl side, 3 side chain; linkers in the order of their positions; H or OH if unused. Positions of bridges follow the written chain, without caps; N, C: chain ends. Non-standard residues stand in square brackets, D forms with d. Residues, ends and D or L forms follow the SMILES beside them. Chains are numbered I, II in the order given. Actinocin(9to1) = Cc1c2oc3c(C)ccc(C(=O)[*:1])c3nc-2c(C(=O)[*:2])c(N)c1=O; aThr = C[C@H](O)[C@H](N)C(=O)O; NMeV = CN[C@H](C(=O)O)C(C)C; Sar = CNCC(=O)O

Test: NCI Yeast Anticancer Drug Screen. Data for the rad14 strain (AID 159);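 also: 0% = growth of vehicle-treated control cultures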
Conditions: S. cerevisiae rad14 strain growth inhibition, hits give high values
Description: Growth inhibition of yeast strains with defined genetic alterations is measured as a screen for potential anti-cancer activity. Selected strains with alterations in DNA damage repair or cell cycle control were exposed to compounds and growth inhibition was measured relative to vehicle treated controls. The strain used in this assay is rad14

SMILES | growth inhibition (at 1.2 µM) | growth inhibition (at 3.7 µM) | growth inhibition (at 11.0 µM) | growth inhibition (at 33.0 µM) | growth inhibition (at 100.0 µM)
Cc1c2oc3c(C)ccc(C(=O)N[C@@H]4C(=O)N[C@H](C(C)C)C(=O)N5CCC[C@H]5C(=O)N(C)CC(=O)N(C)[C@@H](C(C)C)C(=O)O[C@H]4C)c3nc-2c(C(=O)N[C@@H]2C(=O)N[C@H](C(C)C)C(=O)N3CCC[C@H]3C(=O)N(C)CC(=O)N(C)[C@@H](C(C)C)C(=O)O[C@H]2C)c(N)c1=O (I: [aThr][dV]P[Sar][NMeV] / II: [aThr][dV]P[Sar][NMeV]; ester I:1-I:C, II:1-II:C; linker I:N-II:N via Actinocin(9to1)) | 3% (inactive) | 32% (inactive) | 75% (active) | 97% (active) | 98% (active)
c1cc2ccc3cc4ncccc4c4ccc(c1)c2c34 | 1% (inactive) | 7% (inactive) | 20% (inactive) | 68% (inactive) | 79% (active)
O=C1C(C(O)(C(F)(F)F)C(F)(F)F)CCC1C(O)(C(F)(F)F)C(F)(F)F (stereo not given) | 4% (inactive) | 6% (inactive) | 14% (inactive) | 28% (inactive) | 49% (inactive)
CCOc1nc(OCC)nc(-c2cccn2-c2ccccc2)n1 | -11% (inactive) | -8% (inactive) | -1% (inactive) | 13% (inactive) | 90% (active)
Nc1cccc2cc(Cl)cnc12 | -36% (inactive) | -31% (inactive) | -36% (inactive) | -31% (inactive) | 58% (inactive)
CN(NC(=O)/C(=C/C=C/c1ccccc1)NC(=O)c1ccccc1)C1=C(Cl)C(=O)[N+](c2ccccc2)=CC1 | -1% (inactive) | -4% (inactive) | 2% (inactive) | 13% (inactive) | 29% (inactive)
CCCCCCCCCC/C=C\CC(=O)O | 0% (inactive) | 1% (inactive) | 9% (inactive) | 33% (inactive) | 99% (active)
O=C1c2ccccc2C2CCC1c1ccccc12 (stereo not given) | -25% (inactive) | -24% (inactive) | -17% (inactive) | -6% (inactive) | 97% (active)
